# In the library only some 7.2% were active in any assay of this set; here they are far more common.
# RE007 growth inh = less growth of the S. pombe RE007 Vpr strain. S. pombe RE007 Vpr strain, BacTiter-Glo ATP luminescence, 24 h. Potency, µM (top dose mostly 92.2 µM), for inactives: at the highest dose activity change, negative = less growth, most hits filed as inhibitors. 360,000 tested, 0.21% active; active = well fitted falling curve with a large enough effect; inconclusive = small, poorly fitted or top-dose-only effect; inactive = no such curve, though single readings can be large or run the other way; note: nearly all actives have a fitted effect of over 50% in size
#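 Fission yeast RE007 carrying one integrated HIV-1 vpr copy, seeded at OD 0.01 in PMG+AL medium with 23 nL pinned compound. Grown 24 h at 30 degrees; viability read by BacTiter-Glo luminescence after 5 min.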
# HCV inhibitor = HCV inhibition; Potency, µM (top dose mostly 41.8 µM), inactives show top-dose activity change, negative = inhibition, most hits filed as inhibitors; 340,000 tested, 3.4% active; AID 651820; Huh7.5.1 HCVcc-Cre infection, luciferase reporter, 44 h
#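 Seed cells (1,000/well) for 4 h; treat with compound and infect with HCVcc-Cre, moi about 0.5. Incubate 44 h, then detect luciferase activity.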
# FMDV antiviral = foot and mouth disease virus antiviral activity. Potency, µM (doses to about 57.9 µM), inactives show at the highest dose activity change, negative = inhibition, hits mostly inhibitors. FMDV antiviral cell-based qHTS. 410,000 tested, 1.2% active; calls by dose curve; tested in HEK293T cells; note: read-out not given here; nearly all actives have a fitted effect of over 45% in size
# Lassa entry inh = blocks Lassa virus binding to or entry into cells; Lassa virus pseudotype entry inhibition, cell reporter; Potency, µM (series often up to 37.9 µM), for the others: top-dose activity change, negative = inhibition, usual class: inhibitors; 300,000 tested, 1.2% active; calls by dose curve; tested in HEK293 cells; note: nearly all actives have a fitted effect of over 50% in size
# Sm TGR inh = inhibitors of Schistosoma mansoni thioredoxin glutathione reductase | Q962Y6 | purified TGR, DTNB reduction, TNB absorbance 405 nm | Potency, µM (doses to about 114 µM), inactives show top-dose activity change, negative = inhibition, hits mostly inhibitors | 360,000 tested, 3% active; note: nearly all actives have a fitted effect of over 60% in size
#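 TGR 20 nM + NADPH 100 uM (dispensed conc.), cpd preinc 15 min RT; start with NADPH (500 uM addition) then DTNB (15 mM addition). Kinetic TNB absorbance, 405 nm filter. Four-parameter Hill fit across titration.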
# Marburg entry inh = blocks Marburg virus binding to or entry into cells; Marburg virus pseudotyped entry inhibition, cell reporter; Potency, µM (highest dose often 37.8 µM), inactives show top-dose activity change, negative = inhibition, usual class: inhibitors; 300,000 tested, 1.8% active; calls by dose curve; tested in HEK293 cells
# * hit, by the source's call; ? = inconclusive; / = no result given; ! = a repeat was not active; [ ] = dose if it differs, or a comment. Unless noted, calls come from the whole dose curve; as a rule, active = well fitted curve in the direction sought with a large enough effect; inconclusive = small, poorly fitted or top-dose-only effect, or another doubt; inactive = no such curve, though single readings can be large; an effect the other way counts as inactive or inconclusive. % is set by controls: 0 for no effect and ±100 for the full control effect; potency is the fitted concentration of half-maximal effect.
SMILES,RE007 growth inh,HCV inhibitor,FMDV antiviral,Lassa entry inh,Sm TGR inh,Marburg entry inh
O=C(Nc1ccc(F)c(F)c1)c1ccc(=O)n(Cc2ccc(F)cc2)c1,/,/,-14%,3%[46.1 µM],-3%,/
CC(C)(C)OC(=O)NCc1ccc(CNC(=O)c2[nH]cnc2C(=O)NCC(=O)OCc2ccccc2)cc1,-6%,?,28µM*,/,1%,/
CCOc1ccc(NS(=O)(=O)c2ccc(NC(=O)C3CCCO3)cc2)cc1 (configuration not stated),1%,?,-22%,8.9µM*,0%,-23%
O=S(=O)(c1ccc(N=C2NN=C(c3cc(F)ccc3F)CS2)cc1)N1CCOCC1,-9%,22µM*,-29%,13µM*,-1%,5µM*
CCN(C(=O)CSc1nnc(-c2cc(OC)c(OC)c(OC)c2)o1)c1ccccc1,/,/,0%,13%[46.1 µM],20µM*,-4%[46.1 µM]
C=CCN(c1ccccc1)S(=O)(=O)c1cccc(C(=O)Nc2ncccc2O)c1,?,-2%,-5%,?,2%,0%[46.1 µM]
CCOc1ccc(OCC)c(NC(=O)c2ccc(-c3ccccc3)s2)c1,/,/,18%,4%[46.1 µM],4%,-3%[46.1 µM]
COc1ccc2sc(-c3ccc(SC)cc3)c(C#CC(C)(C)O)c2c1,1%,2.8µM*,-10%,/,-13%,/
O=C1NC(=O)/C(=C\c2ccc(N3CCOCC3)o2)N1,1%,11%,7%,-9%[46.1 µM],8.9µM*,0%[46.1 µM]
CN(C)c1ccc(C(C(=O)NC2CCCCC2)N(Cc2ccco2)C(=O)c2snc(C(N)=O)c2N)cc1 (configuration not stated),-10%,11µM*,-4%,13µM*,-21%,3.5µM*
O=C(/C=C/c1ccc(O)c([N+](=O)[O-])c1)c1ccc2ccccc2c1,-16%,10%,2%,15%[46.1 µM],-9%,-1%[46.1 µM]
O=C(NCCCN1CCN(c2ccccc2)CC1)c1nnc(Cc2ccc(F)cc2)o1,/,/,-29%,6%[46.1 µM],7%,/
CC(C)(C)c1ccc(C(=O)N2CCC3(CC2)CC3C(=O)NCCc2ccccn2)cc1 (configuration not stated),/,/,26%,/,/,/
O=C(Nc1ccccc1C(F)(F)F)C1CCN(S(=O)(=O)c2ccccc2)CC1,/,/,-1%,-2%[46.1 µM],-4%,14%[46.1 µM]
COc1ccc(CCC(=O)N2CCN(c3ccc([N+](=O)[O-])cc3)CC2)cc1OC,-7%,32µM*,?,2%[46.1 µM],-5%,?
CCC1CN(CCNC(=O)c2cc3ccccc3oc2=O)Cc2cc(OC)ccc2O1 (configuration not stated),/,/,-1%,/,/,/
CCOc1ccc(CCNC(=O)c2cccc(-n3c(C)nc4cccnc43)c2C)cc1,/,/,0%,-9%[46.1 µM],10%,/
O=C(NC(=S)NC(=O)c1ccccc1F)c1ccccc1F,-1%,12%,27%,2%,2.8µM*,-3%
COc1cccc(CNC(=O)c2c(OC)cc(=O)n3c2CCN(C(=O)c2ccc(Cl)cc2)CC3)c1,/,/,0%,/,/,/
O=C(c1ccccc1)c1ccc2nc(-c3ccco3)c(-c3ccco3)nc2c1,-3%,?,2%,?,/,-23%[46.1 µM]
O=C(CCCCn1c(=O)c2ccccc2n(Cc2ccccc2F)c1=O)NCc1ccccc1Cl,/,/,-18%,-6%[46.1 µM],1%,?
C/C=C(/C)C(=O)O[C@@H]1[C@H](OC(=O)C=C(C)C)c2c(ccc3ccc(=O)oc23)OC1(C)C,4%,0%[8.37 µM],-18%,-3%,0%,-14%
COc1cccc(N2CCN(C3CC(=O)N(c4cccc(Cl)c4)C3=O)CC2)c1 (configuration not stated),?,6%,-9%,?,45µM*,16%
CSc1nc2nccc(-c3ccc(Oc4ccccc4)cc3)n2n1,0%,11µM*,-28%,16µM*,-8%,?
CCOc1cc(/C=C/c2cccc[n+]2C)ccc1O,-15%,1%,-20%,/,-5%,/
CCOc1ccc(/C=C/c2nc(C#N)c(NC(C)CC)o2)cc1 (configuration not stated),/,/,1%,1%[46.1 µM],-2%,1%[46.1 µM]
CCCc1nc(N2CCCC2)c(C#N)c2c1CCCC2,-24%,?,1%,8%,0%,-3%
N#Cc1c(NC(=O)CCn2cnc3ccccc3c2=O)oc(-c2ccccc2)c1-c1ccccc1,24%,10µM*!,?,?,-9%,?

# Source: PubChem BioAssay (National Center for Advancing Translational Sciences (NCATS))
